Results on 30 compounds are retold here after PubChem BioAssay AID504832 (National Center for Advancing Translational Sciences (NCATS), 2011).

Each structure is given as a SMILES string. About 18,000 (5.8%) of roughly 310,000 compounds were called active. About 22% were inconclusive and are not listed. The call rests on the fitted dose curve; in most records, active means well fitted inhibition curve with a large enough effect; inconclusive means small, poorly fitted or top-dose-only effect, or another doubt; inactive means no such curve, though single readings can be large or run the other way. Shown is part of a subset that was picked to be rich in actives.
On the % scale 0 is the no-effect control and ±100 the full control effect; potency means the concentration at half of the fitted maximal effect.

The nature of the assay: Primary qHTS for delayed death inhibitors of the malarial parasite plastid, 48 hour incubation. To be noted: P. falciparum luciferase growth in erythrocytes; series mostly up to 28.7 µM; activity change, negative = inhibition: at the top concentration. Put shortly:
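First compound was added to culture medium, then infected red cells at 0.1% parasitemia and 2% hematocrit (final). After incubation at 37 C under 5% CO2, luciferase detection reagent was dispensed and light output recorded.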
With `O=S(=O)(Nc1ccccc1)c1ccc(NS(=O)(=O)c2cccs2)cc1`, the “activity change, negative = inhibition” value was 4.5% (inactive).

Take `CC(C)=CCN1CCN(CCCc2ccccc2)CC1CCO` (stereo not given): the “activity change, negative = inhibition” value is 0.933% (inactive).

As for `O=c1c2cc([N+](=O)[O-])ccc2nc2n1CCC2`, the “activity change, negative = inhibition” value is -0.017% (inactive).

Regarding `Cc1[nH]c2ccccc2c1C(=O)COC(=O)C(C)C`, the “activity change, negative = inhibition” value is 7% (inactive).

Turning to `CCOc1ccc(C(=O)COC(=O)c2ccc(-n3cnnn3)cc2)cc1`, the “activity change, negative = inhibition” value was -4.08% (inactive).

Take `O=C(COC(=O)/C=C/c1ccc(OC(F)F)cc1)NC1CCCCC1`: the “activity change, negative = inhibition” value was -13.5% (inactive).

For the compound `CCOc1ccc(N(CC(=O)NCc2ccc(OC)cc2)S(=O)(=O)c2c(C)noc2C)cc1`, the “activity change, negative = inhibition” value is -15.5% (inactive).

As to `O=C(NCc1ccccc1Cl)C(=O)NCC1CCCN1S(=O)(=O)c1cccs1` (stereo not given), the Potency is 14.7 µM (active).

With `O=C(CN(Cc1ccccc1)C(=O)CCC(=O)Nc1ccccn1)NCCc1ccccc1`, the “activity change, negative = inhibition” value was 1.95% (inactive).

Regarding `COC(=O)c1ccc(Cc2ccccc2)o1`, the “activity change, negative = inhibition” value was 17.1% (inactive).

In the case of `CCn1c(O)c(N=NC(=O)c2cccc(S(=O)(=O)N3CCCCC3)c2)c2ccccc21`, the Potency is 11.7 µM (active).

Regarding `COCC1CCN(C(=O)C2CCC(=O)N(CC3CCCCC3)C2)CC1` (stereo not given), the “activity change, negative = inhibition” value was 3.07% (inactive).

`COc1ccccc1CNS(=O)(=O)c1c(C)[nH]c(C)c1C(=O)N1CCCCC1`: the “activity change, negative = inhibition” value was 3.9% (inactive).

Consider `N#Cc1cccc(NC(=O)C2CCCN(C(=O)c3ccc(Cl)cc3)C2)c1` (stereo not given), for which the Potency was 9.28 µM (active).

`O=C(c1ccc(OC2CCN(Cc3ccccn3)CC2)cc1)N1CCCCCC1`: the “activity change, negative = inhibition” value is -17.7% (inactive).

For the compound `COc1ccc(C(=O)CN(C(=O)c2ccc(Cl)cc2)N2C(=O)c3ccccc3C2=O)cc1`, the “activity change, negative = inhibition” value was -2.1% (inactive).

`N#Cc1cccc(CSc2ncnc(N)n2)c1`: the “activity change, negative = inhibition” value is 0.429% (inactive).

On to `COc1cccc(CNS(=O)(=O)c2ccc3c(c2)CC(C)N3C(C)=O)c1` (stereo not given), for which the “activity change, negative = inhibition” value was 19.4% (inactive).

Turning to `N#Cc1ccc(C(c2nnnn2CCc2ccccc2)N2CCCCCC2)cc1` (stereo not given), the Potency is 1.65 µM (active).

Take `CCN(CC)CCCNC(=S)N(CCO)Cc1cc2cc3c(cc2[nH]c1=O)OCO3`: the “activity change, negative = inhibition” value was 26.3% (inactive).

For `CCC(=O)Nc1nc(C)c(C(=O)Nc2cccc(Cl)c2)s1`, the “activity change, negative = inhibition” value is -17% (inactive).

In the case of `COc1ccc(NC(=O)CSc2nc3ccccc3c(=O)n2C)cc1`, the Potency is 9.28 µM (active).

For the compound `O=C(CSc1nnc(-c2ccco2)n1CC1CCCO1)c1ccccc1` (stereo not given), the “activity change, negative = inhibition” value is 15.4% (inactive).

Consider `CCN(c1ccccc1)S(=O)(=O)c1cccc(C(=O)O)c1`, for which the “activity change, negative = inhibition” value is 0% (inactive).

Turning to `COc1ccc(C(=O)NC(=S)NC2CCCCC2)cc1`, the “activity change, negative = inhibition” value was -27.2% (inactive).

Consider `Cc1ccc(C)c(OCCC(=O)OCC(=O)NC(=O)NCc2ccccc2)c1`, for which the “activity change, negative = inhibition” value was -8.03% (inactive).

Regarding `Cc1ccc(N2CC(C(=O)Nc3cc(Cl)ccc3-n3cncn3)CC2=O)cc1` (stereo not given), the “activity change, negative = inhibition” value was -22.5% (inactive).

For `COc1ccc(CNC(=O)CN2CCC(n3nnc4cc(F)ccc43)CC2)cc1`, the “activity change, negative = inhibition” value was -23.1% (inactive).

As to `CCc1ccc(/C=N/NC(=O)c2nnn(-c3nonc3N)c2CN2CCc3ccccc32)cc1`, the “activity change, negative = inhibition” value was -24.2% (inactive).

Regarding `S=c1[nH]nc(-c2cc(-c3ccsc3)n[nH]2)n1-c1ccccc1`, the “activity change, negative = inhibition” value was 25.4% (inactive).
